Data as given in PubChem BioAssay (NCI).
The panel holds about 83,000 compounds, 20% with a hit somewhere; the sample as a whole holds those more often.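 Method: cells in 96-well plates; compound added at one concentration; 48 h incubation; percent growth measured; values under 10 scored active.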 Values without a mark were called inactive. The source made the active and inactive calls.

Key:
Assay in all cases: NCI-60 one-dose screen, 48 h (100 = growth as untreated, 0 = no growth, -100 = all killed)
Details in all cases: 10 µM unless noted
NCI-H23 lung = test system: NCI-H23 lung
NCI-H226 lung = test system: NCI-H226 lung
NCI-H322M lung = test system: NCI-H322M lung
HOP-62 NSCLC = test system: HOP-62 NSCLC
NCI-H460 lung = test system: NCI-H460 lung
NCI-H522 lung = test system: NCI-H522 lung
A549/ATCC NSCLC = test system: A549/ATCC NSCLC
786-0 renal = test system: 786-0 renal
COLO 205 colon = test system: COLO 205 colon
DU-145 prostate = test system: DU-145 prostate
K-562 leukemia = test system: K-562 leukemia
MALME-3M melanoma = test system: MALME-3M melanoma
MDA-MB-231 breast = test system: MDA-MB-231 breast
RXF 393 renal = test system: RXF 393 renal
SF-268 CNS = test system: SF-268 CNS
SF-539 CNS = test system: SF-539 CNS
UACC-257 melanoma = test system: UACC-257 melanoma
M14 melanoma = test system: M14 melanoma
HCT-15 colon = test system: HCT-15 colon

| SMILES | growth (NCI-H23 lung) [%] | growth (NCI-H226 lung) [%] | growth (NCI-H322M lung) [%] | growth (HOP-62 NSCLC) | growth (NCI-H460 lung) | growth (NCI-H522 lung) | growth (A549/ATCC NSCLC) | growth (786-0 renal) | growth (COLO 205 colon) | growth (DU-145 prostate) | growth (K-562 leukemia) | growth (MALME-3M melanoma) | growth (MDA-MB-231 breast) [%] | growth (RXF 393 renal) | growth (SF-268 CNS) | growth (SF-539 CNS) | growth (UACC-257 melanoma) [%] | growth (M14 melanoma) | growth (HCT-15 colon) |
| --- | --- | --- | --- | --- | --- | --- | --- | --- | --- | --- | --- | --- | --- | --- | --- | --- | --- | --- | --- |
| CCOC(=O)C1=C(C)N2C(=NC3=C(CCC/C3=C\c3ccc(Cl)cc3)C2c2ccc(Cl)cc2)S1 (configuration not stated) | 10.9 | 47.5 | 101 | 88.2% | 51.8% | 58% | 5.11% (active) | -0.562% (active) | 8.78% (active) | -0.137% (active) | -11.8% (active) | 77% | 71.6 | -71.7% (active) | 34.7% | 41.3% | 25.7 | -40.8% (active) | -28.7% (active) |
| O=C(Nc1cccc(C(F)(F)F)c1)Nc1ccc(OCc2nnc(-c3ccc(Cl)cc3)o2)c(F)c1 | 68 | 94.9 | 86.5 | 50.8% | 63.9% | 64% | 50% | 84.2% | 66.5% | 88.1% | 61% | 55.7% | 58.8 | 58.2% | 83.3% | 82.2% | 62.8 | 73.5% | 42.9% |
| COc1ccc(-c2noc(N)c2-c2cc(OC)c3c(c2)OCO3)cc1 | 28.1 | 86.3 | 57.5 | 34.6% | 16% | -23.4% (active) | 29.2% | 59.7% | 12.4% | 28.7% | 2.56% (active) | -2.12% (active) | 47.6 | 32.4% | 35.6% | 9.14% (active) | 50.8 | 11.7% | 20.6% |
| CCC(C)CC(C)C(=O)c1c(O)ccn(O)c1=O (configuration not stated) | 25.2 | 95.8 | 52.5 | 24% | 23.7% | 33.2% | 22.6% | 70% | 108% | 42.7% | 18.2% | 42.1% | 45.3 | 35.4% | 26.4% | 5.81% (active) | 27.1 | 15.5% | 25.3% |
| S=c1[nH]nc2sc3ccccc3n12 | 88 | 106 | 125 | 97.9% | 111% | 98.4% | 108% | 111% | 104% | 121% | 107% | 122% | 96.7 | 116% | 110% | 106% | 111 | 104% | 100% |
| CCOC(Cc1c(N)[nH]c(=S)[nH]c1=O)OCC | 104 | 96.8 | 98.9 | 102% | 114% | 93% | 104% | 109% | 105% | 115% | 98.5% | 99.5% | 111 | 108% | 111% | 99.4% | 103 | 105% | 106% |
| C[C@]12CC[C@@H]3c4ccc(O)cc4CC[C@H]3[C@@H]1CC[C@@H]2NS(=O)(=O)c1cccc(Br)c1 | 68.1 | 60.5 | 70.6 | -16.6% (active) | 61.7% | 40.4% | 43.2% | 70.3% | 64.7% | 75% | 30.1% | 63.2% | 71.1 | 42.6% | 59.7% | 85.6% | 80.3 | 68.9% | 50.9% |
| COc1cc(/C=C2\CCC/C(=C\c3ccc(OCC4CO4)c(OC)c3)C2=O)ccc1OCC1CO1 (configuration not stated) | 57.8 | 86.2 | 85.1 | 28.9% | 8.96% (active) | 24.3% | 21.3% | 65.2% | 33.8% | 7.14% (active) | -3.49% (active) | 26.2% | 13.1 | 4.7% (active) | 1.73% (active) | 25.2% | 35.1 | 2.79% (active) | 14.4% |
